Measured values as given in PubChem BioAssay (NCATS).
Records with an inconclusive call do not appear. The source made the active and inactive calls. The call rests on the fitted dose curve; in most records, active means well fitted inhibition curve with a large enough effect; inconclusive means small, poorly fitted or top-dose-only effect; inactive means flat fitted curve, though single readings scatter.

What was measured:
Test in all cases: qHTS profiling for inhibitors of Plasmodium falciparum proliferation (AID 504749); further: nearly all actives have a fitted effect of over 60% in size
Details in all cases: P. falciparum in erythrocytes, SYBR Green DNA, 72 h; series mostly up to 28.7 µM
CP305 = tested on: CP305
In short: (§1)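 Three-day growth assay of blood-stage parasites in erythrocytes (0.3% parasitemia, 2.5% hematocrit) at 37 C, 5% CO2, quantified by SYBR Green DNA staining after overnight detergent lysis.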

CP315 = tested on: CP315
In short: as §1

CP325 = tested on: CP325
In short: as §1

CP329 = tested on: CP329
In short: as §1

CP335 = tested on: CP335
In short: as §1

DFO2036 = tested on: DFO2036
In short: as §1

DIV14 = tested on: DIV14
In short: as §1

DIV17 = tested on: DIV17
In short: as §1

DIV30 = tested on: DIV30
In short: as §1

Dd2 = tested on: Dd2
In short: as §1

ECU = tested on: ECU
In short: as §1

FAB9 = tested on: FAB9
In short: as §1

GB4 = tested on: GB4
In short: as §1

HB3 = tested on: HB3
In short: as §1

ICS = tested on: ICS
In short: as §1

JCK = tested on: JCK
In short: as §1

N140 = tested on: N140
In short: as §1

P93_24 = tested on: P93_24
In short: as §1

P94_40 = tested on: P94_40
In short: as §1

PAD = tested on: PAD
In short: as §1

Measured: Potency

O=C(/C=C/c1cccc(F)c1)NC1CC1
inactive: all assays above

NCC(O)CC(=O)O (stereo not given)
inactive: all assays above

CCCCCCOC(=O)c1cccnc1
inactive: all assays above

F[Si-2](F)(F)(F)(F)F
inactive: all assays above

COc1ccc(C(=O)CCC(=O)O)c2ccccc12
inactive: all assays above

O=C(O)CCCC/C=C(\c1ccccc1)c1cccnc1
inactive: all assays above

CC(C)c1ncc([N+](=O)[O-])n1C
inactive: all assays above

COC(=O)C(CN)c1c[nH]c2ccc(OC)cc12 (stereo not given)
inactive: all assays above

C[C@H](O)CN(C)C
inactive: all assays above

C[Se]CC[C@H](N)C(=O)O
inactive: all assays above

OC/C=C/c1ccccc1
inactive: all assays above

CCCCCCCCCCCC(=O)N(CCO)CCO
inactive: all assays above

CC(C)CCCC(C)NC(C)C (stereo not given)
inactive: all assays above

CC(C)CCC[C@@H](C)[C@H]1CC[C@H]2[C@@H]3CC=C4C[C@@H](O)CC[C@]4(C)[C@H]3CC[C@]12C
inactive: all assays above

CC12CCC(C[N+](C)(CCC[N+](C)(C)C)C1)C2(C)C (stereo not given)
inactive: all assays above

CCCCCCCCCCCCOCCCN
inactive: all assays above

CCOc1ccc(S(=O)(=O)O)c2cccnc12
inactive: all assays above

NC(=S)NS(=O)(=O)c1ccc(N)cc1
inactive: all assays above

CN(C)C=Nc1c(I)cc(I)c(CCC(=O)O)c1I
inactive: all assays above

CO
inactive: all assays above

NC(=O)[C@@H]1CCCN1C(=O)[C@H](Cc1cnc[nH]1)NC(=O)[C@@H]1CCC(=O)N1
inactive: all assays above

CC(=O)Nc1ccc(OC(C)=O)cc1
inactive: all assays above

CCCCCCCCCCCCCC(=O)OCC(COP(=O)([O-])OCC[N+](C)(C)C)OC(=O)CCCCCCCCCCCCC (stereo not given)
inactive: all assays above

OB(O)O
inactive: all assays above

CCN(CC)CCOC(=O)c1cccnc1
inactive: all assays above

C[C@H](N)C(=O)N[C@@H](C)P(=O)(O)O
inactive: all assays above

FC(F)(F)C(F)(F)C(F)(F)C(F)(F)C(F)(F)C(F)(F)F
inactive: all assays above
